Hit rate of the full screen: of about 360,000 compounds, about 3,700 (1%) were called active. Rule as the data show it: active = activation above about 30%; inactive = the rest. The full list was thinned out, with actives kept by preference.
The molecules below were run against D(1A) dopamine receptor (Homo sapiens) (UniProt P21728) (assay: Allosteric Agonists of the Human D1 Dopamine Receptor: qHTS). Settings: HEK293 T-REx D1 cells, calcium flux, agonist mode; at 2 µM; hits give high values.
Chain of D(1A) dopamine receptor (Homo sapiens) (P21728 whole entry, looked up): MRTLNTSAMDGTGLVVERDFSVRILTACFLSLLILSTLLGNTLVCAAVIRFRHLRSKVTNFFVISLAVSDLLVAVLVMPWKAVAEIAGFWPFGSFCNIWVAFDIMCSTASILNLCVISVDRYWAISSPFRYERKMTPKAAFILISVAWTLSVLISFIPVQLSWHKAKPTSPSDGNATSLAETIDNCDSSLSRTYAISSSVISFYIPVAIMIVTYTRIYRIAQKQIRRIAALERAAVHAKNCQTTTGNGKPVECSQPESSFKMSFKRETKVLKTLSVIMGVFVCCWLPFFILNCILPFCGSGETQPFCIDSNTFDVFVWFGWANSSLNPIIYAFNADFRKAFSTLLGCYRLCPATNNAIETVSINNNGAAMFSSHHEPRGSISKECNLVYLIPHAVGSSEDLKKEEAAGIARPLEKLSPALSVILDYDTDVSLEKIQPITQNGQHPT
Description: NIH Chemical Genomics Center [NCGC] NIH Molecular Libraries Probe Centers Network [MLPCN] MLPCN Grant: NS064831-01 Assay Submitter (PI): David Sibley Dopamine receptors (DARs) are involved in the etiology and/or therapy of a number of neuropsychiatric and endocrine disorders. For instance, all receptor-based antiparkinsonian drugs work via stimulating the D1 DAR subtype whereas all FDA-approved antipsychotic agents are antagonists of this receptor. […] There are three different types of allosteric modulators that we are seeking, two of which will stimulate or augment receptor signaling, allosteric agonists and potentiators, while the third, allosteric antagonists, will attenuate receptor signaling. The present primary screening assay measures compound agonism by tracking calcium flux in a […], inducible Hek293 Trex D1 cell line.
Freshly passaged cells are plated in 1536 well black, clear bottom plates at a density of 4000 cells/well in 3 ul of complete media containing 1x tetracycline inducer. After an overnight incubation at […] in 5% CO2, cells are loaded with 2 ul of the no wash Calcium Assay Kit (ABD Bioquest) and incubated at room temperature for 30 to 90 minutes. Agonist read: A 10 cycle (1 second/cycle) baseline measurement is taken and then the FDSS online 1536 pintool delivers 23 nl of compound library (as well as dopamine controls) to the plate. The plate is measured for kinetically at 1 cycle/sec for 180 seconds and is considered to be the agonist portion of the assay (eg, compounds which activate a positive calcium response during this portion are flagged as potential agonists). Following the 180 second read, 1 ul of either an EC20 (positive modulation assay) or EC80 (negative modulation assay) is delivered by an onboard pipette head. Measurements are taken kinetically for an additional 180 seconds.
In the case of COc1ccc(C2=NOC(C(=O)NCc3ccco3)C2)cc1OC (stereo not drawn), the activation is reported as 1.23% (inactive). COc1ccc(CNC(=O)C2CC(c3ccc(C(F)(F)F)cc3)=NO2)cc1 (stereo not drawn) was tested, and the activation was 16.3% (inactive). With O=C(NCc1cc(C(F)(F)F)cc(C(F)(F)F)c1)C1CC(c2cccc(F)c2)=NO1 (stereo not drawn) the activation was 44.2% (active). Cc1ccc(N(CC(=O)NCc2ccc(Cl)cc2)S(=O)(=O)N(C)C)cc1 was tested, and the activation was -0.642% (inactive). In the case of Cn1c(=O)c(C(=O)O)nn(-c2ccccc2)c1=O, the activation is reported as 1.73% (inactive). COc1cccc(NC(=O)CSC2=Nc3ccccc3C3=NC(CC(=O)NC4CCCCC4)C(=O)N23)c1 (stereo not drawn) was tested, and the activation was 0.2% (inactive). CCCN(CCC)C(=O)C1CCCN(c2ncnc3c2nc2n3CCCCC2)C1 (stereo not drawn) was tested, and the activation was -0.793% (inactive). COc1ccc(NC(=O)N2CCCn3nc(C)cc32)cc1OC was tested, and the activation was -0.666% (inactive). In the case of Cc1cccc(-c2nc(CS(=O)CC(=O)NC(C)CCc3ccccc3)c(C)o2)c1 (stereo not drawn), the activation is reported as 33.5% (active). In the case of COc1ccc(CNC(=O)CS(=O)Cc2nc(-c3cccc(C)c3)oc2C)cc1 (stereo not drawn), the activation is reported as 3.98% (inactive). For Cc1ccc(-c2nc(CS(=O)CC(=O)NC3CCCC3)c(C)o2)cc1 (stereo not drawn), the activation was -0.511% (inactive). In the case of Cc1ccc(-c2nnc(Nc3cccc(Br)c3)c3ccccc23)cc1S(=O)(=O)NCC1CCCO1 (stereo not drawn), the activation is reported as 3.26% (inactive). For Cc1cc(OCC(=O)N(C)c2c(N)n(Cc3ccccc3)c(=O)[nH]c2=O)c(C(C)C)cc1Cl, the activation was -0.311% (inactive). For Cc1nc2c(c(=O)n1Cc1ccco1)c1nc3ccccc3nc1n2Cc1ccccc1, the activation was 0.836% (inactive). In the case of Cc1cc2nc3c(=O)n(Cc4ccccc4)c(=O)[nH]c3nc2cc1N, the activation is reported as 368% (active). CCOCCCNC(=O)c1c(NC(=O)Cc2coc3ccc(C)cc23)sc2c1CCC2 was tested, and the activation was 6.68% (inactive). Cc1ccc2nc(/C(C#N)=C/c3ccc(-c4ccc(C(=O)OC(C)C)cc4)o3)[nH]c2c1 was tested, and the activation was 165% (active). With Cc1ccc2nc(/C(C#N)=C/c3ccccc3F)[nH]c2c1 the activation was -1.08% (inactive). For CCOC(=O)c1ccc(-c2ccc(/C=C(\C#N)C(=O)Nc3ccc(C)cc3)o2)cc1, the activation was 6.86% (inactive). In the case of O=C(Nc1c(C(=O)N2CCN(c3ccc(F)cc3)CC2)oc2ccccc12)c1ccco1, the activation is reported as 3.39% (inactive). With COC(=O)c1cc(S(=O)(=O)N2CCN(c3cc(Cl)ccc3C)CC2)c[nH]1 the activation was 6.55% (inactive). With O=C(O)C(c1ccccc1)N1C(=O)/C(=C\c2ccc(-c3cccc(Cl)c3)o2)SC1=S (stereo not drawn) the activation was 33.5% (active). O=C(NC(=S)Nc1cc(C(F)(F)F)ccc1N1CCOCC1)c1ccc(-c2cccc(Cl)c2)o1 was tested, and the activation was 4.39% (inactive). In the case of CN=C1S/C(=C\c2ccc(Sc3ccc(Cl)cc3)o2)C(=O)N1C, the activation is reported as -0.0809% (inactive). For COC(=O)C[n+]1cccc2ccccc21, the activation was 87.9% (active). S=C(Nc1ccc(Br)cc1Cl)NC1CCN(Cc2ccccc2)CC1 was tested, and the activation was 30.9% (active). With O=C(O)CCC(=O)Nc1ccc(N2CCOCC2)cc1 the activation was 4.21% (inactive). With O=C(/C=C/c1ccc(OCc2c(F)cccc2Cl)cc1)N1CCOCC1 the activation was 59.7% (active). In the case of CC(=O)c1ccc(OCC(O)CN2CCN(S(=O)(=O)c3cccc(Br)c3)CC2)cc1 (stereo not drawn), the activation is reported as 0.785% (inactive). With COc1ccccc1NC(=O)C(=O)c1cc(C)n(-c2ccccc2F)c1C the activation was 1.84% (inactive). For O=C(Cn1c(COc2ccccc2)nc2ccccc21)Nc1cc(Cl)c(Cl)cc1Cl, the activation was -0.172% (inactive). With COCCn1cnc2c1c(=O)n(CC(=O)NN)c(=O)n2Cc1ccccc1 the activation was 1.04% (inactive). C=CCSc1nsc(NC(=O)Nc2cccc(C(C)=O)c2)n1 was tested, and the activation was 34.2% (active). With Cc1cc2oc(C(=O)N(Cc3ccc(Cl)cc3)Cc3ccco3)c(C)c2cc1Cl the activation was 18.5% (inactive). With COc1cccc(C(=O)NC(=O)Nc2nc(C)cc(C(F)(F)F)n2)c1 the activation was 2.89% (inactive). For Cn1nc(-c2ccccc2)c(CO)c1Sc1ccccc1, the activation was 2.17% (inactive). In the case of CC(C)NC(=O)c1nn(-c2ccccc2F)nc1CO, the activation is reported as 1.01% (inactive). With CCn1cc(CN2CCC(C(=O)Nc3cccc(-c4cccc(Cl)c4)c3)CC2)cn1 the activation was 10.6% (inactive). With CCc1ccc2nc(N(CCCN(C)C)C(=O)c3ccc4c(c3)OCCO4)sc2c1 the activation was 53.9% (active). In the case of COc1ccc(-c2nc3scc(CCNS(=O)(=O)c4cc(F)ccc4OC)n3n2)cc1OC, the activation is reported as -4.62% (inactive). With O=C(NCc1ccccc1)c1cc(-c2cccc(Cl)c2)on1 the activation was 3.77% (inactive). Cc1c(-c2nsc(NC(=O)c3cccc(Cl)c3)n2)nnn1-c1ccccc1C(F)(F)F was tested, and the activation was 6.51% (inactive). For Cc1ccc(Cl)cc1N1CCN(C(=O)c2cccn3c(=O)c4cc(Cl)ccc4nc23)CC1, the activation was 2.28% (inactive). For CCN1CCN(c2ncc3c(n2)CC(c2ccccc2O)CC3=O)CC1 (stereo not drawn), the activation was 9.15% (inactive). With COc1ccccc1-c1noc(CSc2nnc(-c3ccccc3)n2-c2ccc(C)c(C)c2)n1 the activation was 0.886% (inactive). In the case of Cc1ccc(NC(=O)CN2C(=O)C(c3ccc(F)cc3)=NC23CCCCCC3)c(C)c1, the activation is reported as 7.18% (inactive). For CCCCN(CC)C(=O)c1ccc2c(c1)OCO2, the activation was 4.54% (inactive). In the case of COc1ccc(/C=C(\C#N)C(=O)ONC2=NCCCCC2)cc1, the activation is reported as 4.53% (inactive). For O=C(CC(c1cccs1)N1Cc2ccccc2C1=O)Nc1ccc(F)c(F)c1 (stereo not drawn), the activation was 10.6% (inactive). With O=C(CNC(=O)c1ccc(Cl)c(C(F)(F)F)c1)OC(C(=O)Nc1cc(C(F)(F)F)ccc1Cl)c1ccccc1 (stereo not drawn) the activation was 15.3% (inactive). With COC1=C/C(=C/c2c(N)n3nc(CC(=O)N4CCOCC4)sc3nc2=O)C=CC1=O the activation was 8.23% (inactive). In the case of Cn1nnc(NC(=S)NC(=O)c2ccccc2)n1, the activation is reported as 4.22% (inactive). In the case of O=C(CCc1cn(Cc2ccc(F)cc2)c2ccccc12)NC1CCCCC1, the activation is reported as 4.91% (inactive). CC(=O)c1cc(NC(=O)c2ccccc2)c(=O)oc1/C=C/N(C)C was tested, and the activation was 30.3% (active). In the case of O=c1c2ccccc2[nH]c(=S)n1CCN1CCC(=C(c2ccc(F)cc2)c2ccc(F)cc2)CC1, the activation is reported as 0.942% (inactive). For Cc1csc2nc(COC(=O)c3ccccc3NC(=O)c3ccccc3Cl)cc(=O)n12, the activation was 3.01% (inactive). O=C(CCNS(=O)(=O)c1ccccc1)NCCSc1ccc(Br)cc1 was tested, and the activation was 11.3% (inactive). NC(=O)C1=C[C@H](c2csc3ccccc23)C[C@H](OCc2ccc(CO)cc2)O1 was tested, and the activation was 203% (active).
Also: 0% is about no effect.
